Data reported in PubChem BioAssay (NCI).
This is part of a sample that, as a whole, favours compounds with a hit. Of some 83,000 tested, about 20% had one in any assay.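 Method: cells in 96-well plates; compound added at one concentration; 48 h incubation; percent growth measured; values under 10 scored active.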 Active and inactive are the calls of the source.

Tests used:
Assay in all cases: NCI-60 one-dose screen, 48 h (100 = growth as untreated, 0 = no growth, -100 = all killed)
[1] = system: RPMI-8226 leukemia; details: 10 µM unless noted
[2] = system: OVCAR-8 ovarian; details: 10 µM unless noted
[3] = system: OVCAR-5 ovarian; details: 10 µM unless noted
[4] = system: OVCAR-4 ovarian; details: 10 µM unless noted
[5] = system: IGROV1 ovarian; details: 10 µM unless noted
[6] = system: OVCAR-3 ovarian; details: 10 µM unless noted
[7] = system: HS 578T breast; details: 10 µM unless noted
[8] = system: NCI/ADR-RES ovarian; details: 10 µM unless noted
[9] = system: T-47D breast; details: 10 µM unless noted
[10] = system: MDA-MB-435 melanoma; details: 10 µM unless noted
[11] = system: SW-620 colon; details: 10 µM unless noted
[12] = system: HCT-116 colon; details: 10 µM unless noted
[13] = system: HCC-2998 colon; details: 10 µM unless noted
[14] = system: KM12 colon; details: 10 µM unless noted
[15] = system: BT-549 breast; details: 10 µM unless noted
[16] = system: MCF7 breast; details: 10 µM

Measured: growth

Cc1ccc(NC2=CC(=O)C(=O)c3ccccc32)c(C)c1
inactive: [1] 56.7% | [2] 27.9% | [3] 80.3% | [4] 48.1% | [5] 35.6% | [7] 79.5% | [8] 15.6% | [9] 22.9% | [11] 34.9% | [13] 29.1% | [14] 46.4%
active: [6] -15.6% | [10] -77% | [12] -6.25%

COC(=O)[C@H](NC(=O)C1(C)CCC[C@]2(C)[C@H]3C[C@H]4C(C(C)C)=C[C@]3(CC[C@@H]12)[C@@H]1C(=O)CCC(=O)[C@@H]14)C(C)C (some centres not stated)
inactive: [1] 103% | [2] 101% | [3] 98.7% | [4] 94.5% | [5] 91.9% | [6] 109% | [7] 92.9% | [8] 96.1% | [9] 94.2% | [15] 106% | [10] 104% | [11] 106% | [16] 98.2% | [13] 104% | [14] 105%

Brc1ccc(Oc2ccc(Nc3ncnc4onc(-c5ccccc5)c34)cc2)cc1
inactive: [1] 90.3% | [2] 97.8% | [3] 105% | [4] 88.2% | [5] 96.5% | [6] 119% | [7] 96.8% | [8] 94.1% | [9] 77.8% | [15] 102% | [11] 100% | [16] 86.1% | [12] 97.5% | [13] 95.5% | [14] 99.6%

CC(C)Cn1c2c(c(=S)[nH]c1=O)CCC2
inactive: [1] 99.2% | [2] 101% | [3] 99.5% | [4] 101% | [5] 103% | [6] 111% | [7] 102% | [8] 106% | [9] 111% | [15] 108% | [10] 98.9% | [11] 93.6% | [16] 109% | [12] 105% | [13] 123% | [14] 105%

CCCN1CCN(c2ccc3nc(-c4ccc5nc(-c6cc(OC)ccc6OC)[nH]c5c4)[nH]c3c2)CC1
active: [1] -17% | [11] -70.2% | [12] -57.3%
inactive: [2] 106% | [3] 113% | [4] 81.1% | [5] 103% | [6] 122% | [7] 111% | [8] 111% | [9] 98.8% | [15] 96.3% | [10] 106% | [13] 113% | [14] 32.3%

O=C(/C=C/c1ccccc1)c1ccc(Nc2nc(NCCO)nc(Nc3ccc(Cl)cc3)n2)cc1
active: [1] 9.69%
inactive: [2] 89.1% | [3] 97.7% | [4] 73.4% | [5] 97.3% | [6] 59.9% | [7] 93.1% | [8] 91.7% | [9] 62.7% | [15] 84.4% | [11] 18.7% | [12] 27.5% | [13] 62.5% | [14] 28.2%

COc1cc(/C=C/C(=O)c2ccc(Cl)cc2)cc(CN2CCCCC2)c1O
inactive: [1] 50.9% | [2] 89.3% | [3] 99.7% | [4] 76.7% | [5] 90.5% | [6] 93.8% | [7] 85.4% | [8] 88.5% | [9] 79.3% | [15] 91.2% | [10] 74% | [11] 88.6% | [16] 48.1% | [12] 82.1% | [13] 95.5% | [14] 72.6%

O=S(=O)(Nc1ncccn1)c1ccc(NC2Nc3nc4ccccc4nc3S2)cc1 (configuration not stated)
inactive: [1] 99% | [2] 98.8% | [3] 96.4% | [4] 102% | [5] 96.3% | [6] 109% | [7] 95.9% | [8] 99.6% | [9] 101% | [15] 95.9% | [10] 98.3% | [11] 99.3% | [16] 98.8% | [12] 101% | [13] 108% | [14] 106%

COc1cc(/C=C2\CN(C)C/C(=C\c3cc(CN4CCCCC4)c(O)c(OC)c3)C2=O)cc(CN2CCCCC2)c1O
active: [6] 7.74% | [10] 2.5% | [14] 5.98%
inactive: [1] 25.9% | [2] 39.2% | [3] 38.8% | [4] 38.6% | [5] 68.4% | [7] 81.9% | [8] 70.7% | [9] 67.2% | [15] 61.3% | [11] 20% | [12] 30.7% | [13] 16.1%

O=C1/C(=C/c2cccc(O)c2)COc2ccc(O)cc21
active: [1] -10.6% | [11] 9.65%
inactive: [2] 68.7% | [3] 105% | [4] 98.1% | [5] 78.1% | [6] 55.5% | [7] 101% | [8] 96.7% | [9] 86.8% | [15] 98.1% | [10] 60.3% | [16] 14% | [13] 103% | [14] 20.9%

C=CCN1C(=O)/C(=c2\sc3n(c2=O)NC2C(N=3)N(CC)C(=O)N2CC)c2ccccc21 (configuration not stated)
inactive: [1] 66.1% | [2] 48.2% | [3] 44.2% | [4] 39.2% | [5] 34.2% | [6] 22.5% | [7] 29.4% | [8] 18.7% | [9] 54.4% | [15] 48.6% | [11] 34.3% | [12] 14.8% | [13] 38% | [14] 24.5%
active: [10] -7.64%

COc1ccc2oc(=O)cc(Cn3cc(Cn4cnc5c4c(=O)n(C)c(=O)n5C)nn3)c2c1
inactive: [1] 103% | [2] 106% | [3] 94% | [4] 103% | [5] 104% | [6] 110% | [7] 97.8% | [8] 105% | [9] 94.1% | [15] 105% | [10] 108% | [11] 105% | [12] 102% | [13] 95.9% | [14] 105%

COC(=O)c1c2c(c(C)[n+]([O-])c1C)C(=O)C(NCc1ccc(F)c(F)c1)=CC2=O
active: [2] 4.63% | [4] -93.4% | [5] 0.321% | [6] -19% | [8] -6.62% | [10] -88.4% | [11] 3.6% | [16] -43.3% | [12] 1.74% | [13] 9.25%
inactive: [1] 29.9% | [3] 41.4% | [7] 80.2% | [9] 10.9% | [15] 66.4% | [14] 10.4%

O=c1c2cccc(F)c2sc2c(N3CCNCC3)nc3ccccc3c12
active: [1] 1.83% | [10] 2.82% | [11] -39.8% | [16] -20.6% | [12] 7.91% | [13] -6.49%
inactive: [2] 32.7% | [3] 61.9% | [4] 46.9% | [5] 28.3% | [6] 30.9% | [7] 34.8% | [8] 42.6% | [15] 73.7% | [14] 10.4%

Cc1cccc2c(=O)c3c(sc12)c(NCCN)nc1ccccc13
inactive: [7] 37.1% | [15] 72.1%
active: [1] -37.9% | [2] -25% | [3] -46.9% | [4] -24.4% | [5] -70.1% | [6] -89.6% | [8] -45.5% | [10] -93.9% | [11] -77.6% | [16] -82.1% | [12] -93.9% | [13] -77.8% | [14] -90.5%

Cn1c(/C=C(\C#N)c2ccccc2)nc2c(N3CCOCC3)nc(Cl)nc21
active: [1] -24.3% | [2] 8.78% | [3] -50.1% | [4] -58.4% | [5] -61.7% | [6] -91.8% | [7] -20% | [8] 3.17% | [9] -37.8% | [15] -77.2% | [10] -84.7% | [11] -74.2% | [12] -78.1% | [13] -17.2% | [14] -53%

CNC(=O)c1cc(Oc2ccc(CC(=O)Nc3cc(C(C)(C)C)cn3C)cc2)ccn1
inactive: [1] 53.1% | [2] 65.2% | [3] 116% | [4] 48.9% | [5] 67% | [6] 81.6% | [7] 86.9% | [8] 72.4% | [9] 48.9% | [15] 63.9% | [11] 105% | [16] 50.1% | [13] 103% | [14] 86.3%

Cc1cc2c(c(C)c1Cl)C(=O)/C(=C/c1ccco1)O2
inactive: [1] 87% | [2] 102% | [3] 114% | [4] 63.3% | [5] 59.2% | [6] 104% | [7] 98.8% | [8] 104% | [9] 47.5% | [15] 103% | [10] 100% | [11] 108% | [16] 24.7% | [12] 98.7% | [13] 97.6% | [14] 75.9%

Cc1ccccc1CNC(=O)C1CN(c2ccc(Cl)cc2)N(c2ccc(Cl)cc2)C1=O (configuration not stated)
inactive: [1] 65% | [2] 87.9% | [3] 91.8% | [4] 84.1% | [5] 89.7% | [6] 81.1% | [7] 85.5% | [8] 84.3% | [9] 71.6% | [15] 90.6% | [11] 81.9% | [16] 74.1% | [12] 83.8% | [13] 100% | [14] 87.2%
